Here are results for 9 compounds from PubChem BioAssay (NCI).

Some test systems named below: SR leukemia; RPMI-8226 leukemia; OVCAR-8 ovarian; OVCAR-5 ovarian; OVCAR-4 ovarian; SK-OV-3 ovarian; IGROV1 ovarian; OVCAR-3 ovarian; HS 578T breast; NCI/ADR-RES ovarian; BT-549 breast; MDA-MB-435 melanoma; SW-620 colon; MCF7 breast; HCT-116 colon; HCC-2998 colon; KM12 colon; T-47D breast.
Test in all cases: NCI-60 one-dose screen, 48 h (100 = growth as untreated, 0 = no growth, -100 = all killed)
Common to all, as to conditions: 10 µM unless noted

The structures appear in SMILES notation. The panel holds about 83,000 compounds, 20% with a hit somewhere; the sample as a whole holds those more often.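 Plates (96-well) were seeded with cells, treated with compound at one concentration, and incubated for 48 hours before percent growth was determined.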 Unmarked numbers belong to inactive results. The source made the active and inactive calls. Rule for the calls: active = growth percent below 10; inactive = the rest.

Turning to `CCCC1Cc2cc(-n3nc(C)c4c3CC(C)(C)CC4=O)cc(NC3CCC(O)CC3)c2C(=O)N1` (configuration not stated), the growth was 29.5% with SR leukemia; 51% in the test with RPMI-8226 leukemia; 40.3% in the test on OVCAR-8 ovarian; 58.8% in the test with OVCAR-5 ovarian; 62.5% in the test on OVCAR-4 ovarian; 17.1% in the test with SK-OV-3 ovarian. The growth with IGROV1 ovarian was 24.7%; in the test with OVCAR-3 ovarian, 52.6%; with HS 578T breast it was 59.1%; with NCI/ADR-RES ovarian, 47%; in the test on BT-549 breast, 68.4%; with MDA-MB-435 melanoma it was 26.8%. The growth in the test on SW-620 colon was 20.4%; in the test on MCF7 breast, 36.5%; in the test with HCT-116 colon, 15.4%; in the test with HCC-2998 colon, 34.2%; with KM12 colon, 15.5%.
With `COc1ccc(/C=C\c2cc(OC)c(OC)c(OC)c2)cc1OCC(=O)Nc1nc2ccccc2s1`, the growth is 9.4% (active) in the test with SR leukemia; 22.5% in the test on RPMI-8226 leukemia; 19% in the test with OVCAR-8 ovarian; 65% in the test with OVCAR-5 ovarian; 49.2% in the test on OVCAR-4 ovarian; 30.4% with SK-OV-3 ovarian. The growth in the test with IGROV1 ovarian is 3.36% (active); in the test with OVCAR-3 ovarian, 0.388% (active); with HS 578T breast, 11.3%; in the test with NCI/ADR-RES ovarian, 12.7%; in the test on BT-549 breast, 38.7%; in the test on MDA-MB-435 melanoma it was -2.64% (active). The growth with SW-620 colon is 30%; in the test with MCF7 breast, 9.7% (active); in the test with HCT-116 colon it was 5.14% (active); in the test on HCC-2998 colon, 35.6%; with KM12 colon, 5.76% (active).
As for `Nc1ncc(-c2ccc3ncnc(N4CCc5ccc(Cl)cc54)c3c2)cn1`, the growth was -10.6% (active) with SR leukemia; -35.6% (active) with RPMI-8226 leukemia; 4.28% (active) with OVCAR-8 ovarian; 7.02% (active) with OVCAR-5 ovarian; 2.15% (active) in the test with OVCAR-4 ovarian; -22.2% (active) in the test with SK-OV-3 ovarian. The growth in the test with IGROV1 ovarian was -47.7% (active); in the test with OVCAR-3 ovarian, 3.17% (active); in the test on HS 578T breast it was -24.5% (active); with NCI/ADR-RES ovarian, 3.68% (active); in the test with T-47D breast it was -7.59% (active); in the test on MDA-MB-435 melanoma, 7.35% (active). Further, the growth in the test with SW-620 colon was 0.122% (active); in the test on MCF7 breast, 10.6%; with HCT-116 colon, -30.6% (active); in the test with HCC-2998 colon, 5.87% (active); with KM12 colon, 6.87% (active).
Take `COc1cc(/C=C2\CN(S(=O)(=O)c3ccc(C)cc3)C/C(=C\c3cc(CN4CCCC4)c(O)c(OC)c3)C2=O)cc(CN2CCCC2)c1O`: the growth in the test with SR leukemia is -19.4% (active); in the test with RPMI-8226 leukemia, -34.6% (active); in the test on OVCAR-8 ovarian, 8.04% (active); in the test on OVCAR-5 ovarian, -2.7% (active); with OVCAR-4 ovarian, 12.1%; in the test on SK-OV-3 ovarian it was 33.9%. The growth with IGROV1 ovarian was -20.1% (active); in the test with OVCAR-3 ovarian, -27.8% (active); in the test with HS 578T breast, 9.95% (active); in the test on NCI/ADR-RES ovarian it was 77.8%; with BT-549 breast it was 12.7%; in the test with MDA-MB-435 melanoma it was -76.8% (active). Also, the growth in the test with SW-620 colon was -68.1% (active); with MCF7 breast, -25.5% (active); in the test with HCT-116 colon, -91.7% (active); with HCC-2998 colon, -89.5% (active); in the test on KM12 colon, -63.9% (active).
Regarding `CN1CCN(Cc2ccc(NC(=O)c3cncc(C#Cc4cnc(N)c5ccc(C#N)cc45)c3)cc2C(F)(F)F)CC1`, the growth in the test with SR leukemia is 20%; with RPMI-8226 leukemia, -25.3% (active); in the test on OVCAR-8 ovarian it was -68.4% (active); with OVCAR-5 ovarian, -79.6% (active); with OVCAR-4 ovarian, -56.8% (active); in the test on SK-OV-3 ovarian it was -4.83% (active). In addition, the growth with IGROV1 ovarian is -64.1% (active); with OVCAR-3 ovarian, 3.19% (active); in the test on HS 578T breast, -32.1% (active); in the test with NCI/ADR-RES ovarian, -13.6% (active); in the test with BT-549 breast, 37.3%; with MDA-MB-435 melanoma, -74.3% (active). The growth in the test on SW-620 colon is -41.3% (active); with MCF7 breast, -60.8% (active); in the test with HCT-116 colon it was -65.7% (active); with HCC-2998 colon, 32.6%; in the test with KM12 colon, -85.1% (active).
For `COc1cc2c(c(OC)c1OC)CCC(c1cccc(C(=O)Nc3ccc([N+](=O)[O-])cc3)c1)O2` (configuration not stated), the growth is 24.9% with SR leukemia; 9.24% (active) in the test with RPMI-8226 leukemia; 42% in the test on OVCAR-8 ovarian; 84.3% in the test with OVCAR-5 ovarian; 40.7% with OVCAR-4 ovarian; 78.4% in the test with SK-OV-3 ovarian. Also, the growth in the test on IGROV1 ovarian was 72.2%; with OVCAR-3 ovarian, 56.5%; with HS 578T breast, 77.1%; with NCI/ADR-RES ovarian, 38.2%; in the test on BT-549 breast, 27.4%; with MDA-MB-435 melanoma, 54.5%. Moreover, the growth with SW-620 colon is 77.7%; with MCF7 breast it was 45.9%; with HCT-116 colon it was 40.4%; in the test with HCC-2998 colon, 68.3%; in the test on KM12 colon, 57.7%.
Consider `CCN1C(=O)N(CC)C2C1NN=c1s/c(=C\c3ccccc3)c(=O)n12` (configuration not stated), for which the growth is 14.8% in the test with SR leukemia; 11.6% in the test with RPMI-8226 leukemia; -9.95% (active) with OVCAR-8 ovarian; 30.2% in the test on OVCAR-5 ovarian; 48.1% in the test with OVCAR-4 ovarian; 33.5% with SK-OV-3 ovarian. Besides, the growth is 19.8% with IGROV1 ovarian; -7.69% (active) in the test with OVCAR-3 ovarian; 16.8% with HS 578T breast; 2.31% (active) with NCI/ADR-RES ovarian; 13.2% with BT-549 breast; -24.8% (active) in the test with MDA-MB-435 melanoma. Besides, the growth was 18.8% in the test with SW-620 colon; 16.2% with MCF7 breast; 9.74% (active) in the test with HCT-116 colon; 16.2% with HCC-2998 colon; 12.2% in the test on KM12 colon.
For `O=C1CCc2c(sc3[nH]c(=S)n(-c4cc(C(F)(F)F)cc(C(F)(F)F)c4)c(=O)c23)C1`, the growth in the test on SR leukemia was 13.4%; in the test on RPMI-8226 leukemia, -23.7% (active); in the test with OVCAR-8 ovarian it was 1.35% (active); with OVCAR-5 ovarian, -24.4% (active); in the test with OVCAR-4 ovarian, 4.84% (active); in the test with SK-OV-3 ovarian, -18.7% (active). In addition, the growth in the test with IGROV1 ovarian is -10.5% (active); in the test with OVCAR-3 ovarian, -13.3% (active); with HS 578T breast, -6.29% (active); in the test with NCI/ADR-RES ovarian it was -13.4% (active); in the test on BT-549 breast, 3.75% (active); in the test with MDA-MB-435 melanoma, 7.15% (active). In addition, the growth in the test with SW-620 colon is 18.5%; in the test with HCT-116 colon, 3.29% (active); in the test with HCC-2998 colon, -49.1% (active); in the test on KM12 colon, -70.2% (active).
Turning to `O=C1N/C(=N/N=C(c2ccccc2)c2ccccc2)S/C1=C\c1ccc(Br)cc1`, the growth with SR leukemia is 83.3%; with RPMI-8226 leukemia, 95.6%; in the test on OVCAR-8 ovarian, 95.6%; in the test with OVCAR-5 ovarian, 102%; in the test on OVCAR-4 ovarian, 96.8%; with SK-OV-3 ovarian it was 97.2%. Further, the growth in the test with IGROV1 ovarian is 91.9%; in the test on OVCAR-3 ovarian it was 102%; in the test on HS 578T breast, 95%; with NCI/ADR-RES ovarian, 103%; in the test on T-47D breast it was 84.7%; in the test on MDA-MB-435 melanoma, 103%. For the same compound, the growth was 90.7% with SW-620 colon; 99.6% in the test with MCF7 breast; 81.8% with HCT-116 colon; 99.5% in the test with HCC-2998 colon; 92.9% in the test with KM12 colon.
